# Laboratory results reported in paper PMC5700166.
# Key:
# Assay in all cases: protein-binding microarray (PBM); PBM: ~300 nM protein, 6 mM HEPES pH 7.8, 80 mM KCl, 0.5 mM EDTA, 0.5 mM EGTA, 6% glycerol, 35 ng/ul poly-dIdC, 1% milk, 1 h, room temperature; Ap Aiptasia and Nv Nematostella (sea anemones) / Co Capsaspora / Aq Amphimedon (sponge) / Dm Drosophila / Hu human; RHD is the Rel homology domain; high values mean tight binding
# Details in all cases: dsDNA, one strand shown
# GST-Ap-NF-kB RHD = target: T1, GST-Ap-NF-kB RHD (Exaiptasia pallida (Aiptasia), UniProt A0A913YAJ5 2-422)
# T1 sequence: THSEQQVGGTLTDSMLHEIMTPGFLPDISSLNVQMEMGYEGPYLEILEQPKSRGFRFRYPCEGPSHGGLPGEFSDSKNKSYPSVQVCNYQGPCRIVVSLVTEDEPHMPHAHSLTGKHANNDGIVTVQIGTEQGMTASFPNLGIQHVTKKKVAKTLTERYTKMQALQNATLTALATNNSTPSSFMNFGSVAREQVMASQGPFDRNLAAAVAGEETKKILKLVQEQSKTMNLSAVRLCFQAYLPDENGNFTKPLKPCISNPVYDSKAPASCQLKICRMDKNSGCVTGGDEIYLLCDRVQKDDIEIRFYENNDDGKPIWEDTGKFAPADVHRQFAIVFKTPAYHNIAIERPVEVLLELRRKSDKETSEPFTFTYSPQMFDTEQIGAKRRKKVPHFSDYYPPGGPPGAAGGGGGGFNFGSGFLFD
# [1] = target: T2, GST-Nv-NF-kB (Cys allele) (Nematostella vectensis, UniProt E5G601 2-411)
# T2 sequence: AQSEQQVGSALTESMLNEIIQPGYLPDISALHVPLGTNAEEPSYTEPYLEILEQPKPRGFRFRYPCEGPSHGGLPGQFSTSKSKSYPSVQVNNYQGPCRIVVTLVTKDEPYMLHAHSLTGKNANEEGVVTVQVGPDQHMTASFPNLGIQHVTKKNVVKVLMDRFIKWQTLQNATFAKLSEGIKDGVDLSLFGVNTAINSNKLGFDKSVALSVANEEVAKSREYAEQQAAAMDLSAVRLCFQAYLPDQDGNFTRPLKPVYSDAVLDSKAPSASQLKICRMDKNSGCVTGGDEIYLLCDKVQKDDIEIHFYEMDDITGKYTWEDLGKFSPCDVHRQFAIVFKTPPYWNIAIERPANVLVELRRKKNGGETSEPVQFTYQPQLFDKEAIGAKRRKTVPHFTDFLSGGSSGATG
# GST-Co-NF-kB = target: T3, GST-Co-NF-kB (Capsaspora owczarzaki, UniProt F1ARL5 200-546)
# T3 sequence: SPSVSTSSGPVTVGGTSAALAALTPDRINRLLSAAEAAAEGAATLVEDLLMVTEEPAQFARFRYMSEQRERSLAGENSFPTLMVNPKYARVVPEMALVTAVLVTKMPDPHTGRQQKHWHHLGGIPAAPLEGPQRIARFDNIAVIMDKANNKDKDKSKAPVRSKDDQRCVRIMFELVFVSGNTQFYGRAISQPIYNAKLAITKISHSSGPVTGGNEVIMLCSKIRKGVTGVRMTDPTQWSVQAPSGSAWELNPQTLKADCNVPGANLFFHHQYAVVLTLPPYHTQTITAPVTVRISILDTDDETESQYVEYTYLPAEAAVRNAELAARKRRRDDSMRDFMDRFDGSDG
# GST-Dm-Relish = target: T4, GST-Dm-Relish (Drosophila melanogaster, UniProt Q94527 99-473)
# T4 sequence: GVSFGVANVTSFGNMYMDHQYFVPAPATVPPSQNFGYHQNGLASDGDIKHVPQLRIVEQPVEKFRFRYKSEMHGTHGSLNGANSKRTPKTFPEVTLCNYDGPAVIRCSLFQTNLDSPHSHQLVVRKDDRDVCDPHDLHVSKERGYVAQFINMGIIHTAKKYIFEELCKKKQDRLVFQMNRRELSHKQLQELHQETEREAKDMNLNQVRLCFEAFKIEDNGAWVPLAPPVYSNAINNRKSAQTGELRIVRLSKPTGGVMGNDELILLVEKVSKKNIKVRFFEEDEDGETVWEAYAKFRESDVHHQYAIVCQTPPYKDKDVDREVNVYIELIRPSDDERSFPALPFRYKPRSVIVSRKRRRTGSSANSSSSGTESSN
# GST-Aq-NF-kB = target: T5, GST-Aq-NF-kB (Amphimedon queenslandica, UniProt A9Y5G7 2-389)
# T5 sequence: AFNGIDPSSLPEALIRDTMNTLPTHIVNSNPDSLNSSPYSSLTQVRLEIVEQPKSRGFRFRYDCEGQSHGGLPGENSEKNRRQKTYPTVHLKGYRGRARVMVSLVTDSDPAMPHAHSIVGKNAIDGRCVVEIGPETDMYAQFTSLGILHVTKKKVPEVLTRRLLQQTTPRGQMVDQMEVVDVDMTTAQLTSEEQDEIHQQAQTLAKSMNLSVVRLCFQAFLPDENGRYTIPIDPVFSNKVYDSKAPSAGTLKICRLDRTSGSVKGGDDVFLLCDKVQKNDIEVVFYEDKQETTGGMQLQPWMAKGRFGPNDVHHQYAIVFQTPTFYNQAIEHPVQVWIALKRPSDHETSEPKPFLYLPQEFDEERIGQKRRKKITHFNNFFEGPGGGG
Sequence,binding signal (GST-Ap-NF-kB RHD) [z-score],binding signal [1] [z-score],binding signal (GST-Co-NF-kB) [z-score],binding signal (GST-Dm-Relish) [z-score],binding signal (GST-Aq-NF-kB) [z-score]
CCGATTAACATCAGGGGTTTCACTGATGTTAATCGGGTCTTGATTCGCTTGACGCTGCTG,3.56,3.24,2.93,7.34,4.84
CCGATTAACATCAAAACAGCCCCTGATGTTAATCGGGTCTTGATTCGCTTGACGCTGCTG,3.58,4.9,1.71,3.31,5.54
CCGATTAACATCAAATGACCCCCTGATGTTAATCGGGTCTTGATTCGCTTGACGCTGCTG,4.25,2.8,2.98,3.27,4.02
CCGATTAACATCACGGGGTTCCCTGATGTTAATCGGGTCTTGATTCGCTTGACGCTGCTG,4.82,2.58,2.51,9.28,6.02
CCGATTAACATCAGGGGGCATTATGATGTTAATCGGGTCTTGATTCGCTTGACGCTGCTG,3.92,4.06,2.64,2.7,4.27
CCGATTAACATCAAATTCCCAGTTGATGTTAATCGGGTCTTGATTCGCTTGACGCTGCTG,1.52,3.74,2.97,4.29,2.37
CCGATTAACATCAGAACTTTCCCTGATGTTAATCGGGTCTTGATTCGCTTGACGCTGCTG,4.2,6.87,3.78,2.67,7.19
CCGATTAACATCAGGAGTTTCCCTGATGTTAATCGGGTCTTGATTCGCTTGACGCTGCTG,4.6,6.51,3.2,4.94,8.06
CCGATTAACATCAGGCACCCCCCTGATGTTAATCGGGTCTTGATTCGCTTGACGCTGCTG,5.14,3.21,2.79,5.16,4.88
CCGATTAACATCAAAGGTCCCCCTGATGTTAATCGGGTCTTGATTCGCTTGACGCTGCTG,6.07,4.14,4.7,4.42,4.58
CCGATTAACATCAAAAAACCCACTGATGTTAATCGGGTCTTGATTCGCTTGACGCTGCTG,2.65,2.49,1.66,5.49,3.61
CCGATTAACATCACTAAAATCCCTGATGTTAATCGGGTCTTGATTCGCTTGACGCTGCTG,3.37,3.38,1.18,5.48,3.65
CCGATTAACATCAAGTATTCCCATGATGTTAATCGGGTCTTGATTCGCTTGACGCTGCTG,2.44,2.26,3.57,2,1.85
CCGATTAACATCACGCAACCCCCTGATGTTAATCGGGTCTTGATTCGCTTGACGCTGCTG,5.37,3.7,2,5.08,3.89
